Screens: PubChem BioAssay, Broad Institute
Sampled rows, rich in hits. Any-hit rate of the full collection: about 3.7%.
MITF TRPM1 HTS – increases MITF-driven TRPM1 promoter luciferase signal | SK-MEL-5 TRPM1-promoter luciferase, 24 h; % of positive control, neutral wells = 0 | activation, % at 12.5 µM | hit rate 0.75% among 300,000;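 active = mean activation of at least 80% with every replicate also reaching 80%; inconclusive = mean reaches 80% but some replicate falls short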;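 note: 0% = neutral control wells and 100% = parthenolide positive control wells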
esBAF inh – inhibitors of esBAF chromatin remodeling in mouse ES cells | reporter increase, % at 12.5 µM | hit rate 2% among 350,000 | AID 602393 | Bmi1-luciferase knock-in reporter, 24 h; 100% = twice the neutral-well signal; in the data active = activation above about 40%; inconclusive = no clear call, values can overlap the other calls;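 note: 0% = median of the plate's neutral control wells and 100% = double that signal; a rise in the Bmi1 reporter signal indicates esBAF inhibition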
AF4-AF9 inh – blocks AF4 peptide binding to human AF9 | AID 651704 | hit rate 0.47% among 350,000 | AlphaScreen, biotin-AF4 peptide binding to FLAG-AF9 | P42568 | inhibition, % at 10 µM;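 active = every replicate reaching a set inhibition limit, whatever the replicate mean, cut at about 25% in these data; inconclusive = mean inhibition reaches that limit but some replicates miss it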;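 note: 0% = plate neutral control median and 100% = total signal loss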
Target sequence (P42568 whole entry, looked up): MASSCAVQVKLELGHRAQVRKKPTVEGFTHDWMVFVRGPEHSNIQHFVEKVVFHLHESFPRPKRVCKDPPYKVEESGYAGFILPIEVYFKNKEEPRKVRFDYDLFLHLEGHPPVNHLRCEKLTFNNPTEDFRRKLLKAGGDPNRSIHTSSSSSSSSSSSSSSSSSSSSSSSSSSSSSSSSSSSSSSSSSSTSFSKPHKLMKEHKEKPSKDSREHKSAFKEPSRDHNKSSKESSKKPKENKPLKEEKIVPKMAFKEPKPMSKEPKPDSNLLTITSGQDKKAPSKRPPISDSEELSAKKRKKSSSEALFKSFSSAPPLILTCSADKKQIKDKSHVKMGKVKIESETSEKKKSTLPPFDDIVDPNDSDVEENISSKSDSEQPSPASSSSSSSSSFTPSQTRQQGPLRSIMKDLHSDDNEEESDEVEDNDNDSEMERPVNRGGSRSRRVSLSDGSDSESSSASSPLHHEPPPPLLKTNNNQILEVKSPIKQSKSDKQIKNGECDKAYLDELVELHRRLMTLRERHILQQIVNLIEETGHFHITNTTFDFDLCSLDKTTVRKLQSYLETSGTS
Ecoli rRNA inh – inhibits bacterial ribosomal RNA function over humanized ribosomes | AID 720706 | hit rate 1.6% among 350,000 | GFP signal change (wild-type ribosome), % (no concentration beside the values) | E. coli WT GFP vs humanized-ribosome RFP mutants, fluorescence, 24 h; active compounds read low; DMSO median 0, no signal -100;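 active = significant combined selectivity score with lowered wild-type GFP, culture density cut under 30%, mutant RFP and density less affected; inactive = any of these conditions unmet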
Wnt bcat act – activators of Wnt/beta-catenin signaling. Wnt/beta-catenin reporter cell assay, activator, plate reader. activation, % at 9.35 µM. hit rate 1.2% among 300,000. AID 743398; in the data active = activation above about 30%, passing the limit was not always enough; inconclusive = no clear call, values can overlap the other calls;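 note: 0% = neutral control wells and 100% = positive control wells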
An asterisk follows results filed as active; ? = inconclusive; / = no result given.

SMILES	MITF TRPM1 HTS	esBAF inh	AF4-AF9 inh	Ecoli rRNA inh	Wnt bcat act
COc1ccc(NC(=O)Cn2c(=O)n(CC(=O)NCc3ccco3)c(=O)c3ccccc32)cc1OC	/	-2	/	/	-8
O=C(NCCc1cccs1)c1cccs1	?	61*	0	-1	11
O=c1cc(NCc2ccccc2)nc2ccccn12	3	/	1	-5	0
Cc1cc(S(=O)(=O)N(Cc2ccc(F)cc2)CC2CCCO2)ccc1-n1cnnn1 (stereo not drawn)	-9	-5	0	-21*	-5
O=[N+]([O-])c1ccc(CNc2ccc(F)cc2)s1	/	1	12	-9	0
Clc1nc(Nc2ccccc2)nc(Nc2ccccc2)n1	21	?	/	/	49*
O=C(O)CCNC(=O)COc1ccc2c3c(c(=O)oc2c1)CCCC3	3	-4	-2	6	0
COc1ccc(/C=N/N2CCOCC2)cc1OCc1ccccc1	-1	-8	8	15	-4
CCN(CC)CCN(C(=O)c1ccc(C(=O)c2ccccc2)cc1)c1nc2ccc(OC)cc2s1	10	-4	10	-9	-1
O=C1Nc2ccccc2/C1=C\C(=O)c1ccccc1	-11	-3	8	-19*	-2
CCOC(=O)N1CCC(NC(=O)CCC(=O)N2CC(C)Oc3ccc(C)cc32)CC1 (stereo not drawn)	8	/	/	/	/
O=C1c2ccccc2C(c2nnnn2Cc2ccccc2)N1CCc1ccc(O)cc1 (stereo not drawn)	/	/	2	-28*	2
O=C(Cn1cccc1C(=O)c1ccccc1)NCc1ccccc1Cl	41	56*	-7	7	13
Cc1ccc(S(=O)(=O)N2CCOCC2)cc1C(=O)NCc1ccccn1	9	-9	0	9	2
CCC(=O)Nc1cc(C(=O)OCC(=O)c2ccccc2)ccc1C	77	/	/	/	35*
COc1ccc(C(=O)NCCn2cc(SCC(=O)N3CCOCC3)c3ccccc32)cc1	0	42*	/	1	/
CCN(CC)C(=O)c1ccc(/C=C/c2c[nH]c3ccccc23)[n+](C)c1	-9	0	/	/	-2
Clc1cccc(CNc2ccn3nc(-c4ccco4)cc3n2)c1	/	25	4	-20	-2
O=C(Nc1nc2c(F)cc(F)cc2s1)c1ccco1	/	1	-6	-2	46*
CC1CCCCN1C(=O)CSc1nnc(-c2ccccc2O)o1 (stereo not drawn)	32	27	3	-10	14
Cc1cc(C)cc(-c2nc(-c3ccncc3)no2)c1	67	?	-3	13	7
CCOC(=O)c1cnc2cc(-c3ccc(C)cc3)nn2c1C	/	71*	-1	2	-2
Cc1ccc(OCC(=O)NCc2ccccn2)c(Br)c1	66	55*	/	/	/
COc1ccc(OCC(=O)Nc2ccc3c(c2)CCC3)cc1	1	0	-4	/	4
COc1ccc(C2CC(c3ccccc3O)=NN2C(=O)c2ccccc2)cc1OC (stereo not drawn)	-6	7	41*	11	-1
SMILES	MITF TRPM1 HTS	esBAF inh	AF4-AF9 inh	Ecoli rRNA inh	Wnt bcat act
CNC[C@@H]1Oc2ncc(C3=CCCCC3)cc2C(=O)N([C@@H](C)CO)C[C@@H]1C	/	-26	3	-1	/
Cc1[nH]c2ccccc2c1/C=N/Nc1nncn1N	1	/	-3	-30*	0
CO[C@@H]1CN(C)C(=O)c2ccc(NC(=O)C3CCOCC3)cc2OC[C@@H](C)N(S(=O)(=O)c2ccc(Cl)cc2)C[C@H]1C	/	3	-1	-2	/
Nc1nc2ccc(Oc3ccccc3)cc2s1	77	/	/	/	/
COc1cccc(NC(=O)CCP(C)(=O)O)c1	6	-1	/	/	/
OC[C@@H]1[C@H](c2ccc(-c3cccnc3)cc2)[C@@H]2CN(Cc3ccccn3)CCCCN12	/	0	-9	-1	/
CCOC(=O)Cc1csc(NC(=O)Nc2ccc(Cl)cc2)n1	-1	/	-1	-3	3
Cc1ccc(CNc2ccc(N3CCOCC3)cc2)cc1	11	64*	18	6	0
O=C(NCc1ccccc1)c1cccc(S(=O)(=O)N2CCCCC2)c1	-5	-6	3	-7	0
CN(CCc1ccccn1)C(=O)c1cc(COc2ccc(F)cc2F)on1	1	/	0	2	3
Cc1ccc(CN(C)C(=O)CN2C(=O)NC3(CCCc4ccccc43)C2=O)c(C)c1 (stereo not drawn)	/	4	2	-8	-6
C[C@@H]1CCCCO[C@@H](CN(C)Cc2ccc3c(c2)OCO3)[C@@H](C)CN([C@H](C)CO)C(=O)c2cc(N(C)C)ccc2O1	/	-2	15	4	0
O=C(NC(=O)c1csnn1)Nc1ccccc1Cl	72	50*	-1	9	24
CCOC(=O)c1ccc(COc2ccc(C(C)C)cc2)o1	66	/	-6	-3	?
O=C(NN=Cc1ccccc1O)C1CC1	3	6	2	7	-3
C=CCn1c(CCn2c3ccccc3c3ccccc32)n[nH]c1=S	-6	/	-2	-27*	-2
Cc1ccc(C2NNC(=O)C2NC(=O)c2ccccc2)cc1 (stereo not drawn)	34	51*	/	/	/
Oc1ccccc1/C=N/Nc1ccccc1	70	?	20	-28	4
FC(F)(F)c1cccc(NC(=S)Nc2cccc(NC(=S)Nc3cccc(C(F)(F)F)c3)n2)c1	19	5	4	-46*	-1
CN(CCc1ccccn1)c1ccccc1	71	48*	3	2	11
CC1NC(C)c2c(ccc3ccccc23)O1 (stereo not drawn)	-4	-1	2	-3	-2
N#Cc1ccsc1NC(=O)COC(=O)c1ccc(NC(N)=O)cc1	87*	48*	-8	-1	18
O=C(c1ccc(F)cc1)N1CCC(C(=O)N2CCN(S(=O)(=O)c3cccc([N+](=O)[O-])c3)CC2)CC1	-6	-5	0	6	0
COC(=O)c1scc(S(=O)(=O)C(C)C)c1N/N=C(\C#N)C(=O)c1ccc(Cl)cc1	-15	/	2	-43*	0
Fc1ccc(CN2CCN(C(c3ccccc3)c3ccccc3)CC2)cc1	/	-8	5	-43	-6
COc1ccc(S(=O)(=O)N(C)C[C@H]2OCCCC[C@@H](C)Oc3ccc(NC(=O)c4ccncc4)cc3C(=O)N([C@@H](C)CO)C[C@@H]2C)cc1	/	5	-5	-2	/
CCN(CC)S(=O)(=O)c1cccc(C(=O)N/N=C(\C)c2cccs2)c1	101*	?	5	5	-1
